Records with an inconclusive call do not appear. Where a call stands in place of a potency, no number is given. Unmarked numbers belong to inactive results. The source made the active and inactive calls. The call rests on the fitted dose curve; in most records, active means well fitted activation curve with a large enough effect; inconclusive means small, poorly fitted or top-dose-only effect; inactive means no such curve, though single readings can be large or run the other way.
Assay: qHTS assay for re-activators of p53 using a Luc reporter: Hit Validation; further: nearly all actives have a fitted effect of over 75% in size
Conditions: p53-responsive luciferase reporter cells, luminescence, H1299 line expressing heat-sensitive Ala138Val p53; series mostly up to 46.1 µM
In short: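 H1299 (p53-null) cells stably carrying p53-A138V and a BP100-luciferase reporter, 1000 cells/well, treated 24 h at 37 deg C. Compounds at several concentrations, 1:5 dilution; nocodazole control; luminescence read after 10 min with detection reagent.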
In the case of `C/C(=N/NC(=S)Nc1ccccc1)c1ccc2c(c1)OCO2`, the Potency is reported as “inactive”. In the case of `Cc1ccsc1/C=C(\C#N)C(=O)Nc1c(C)n(C)n(-c2ccccc2)c1=O`, the Potency is reported as “inactive”. In the case of `Clc1ccc(OCc2nc(-c3ccncc3)no2)c(Cl)c1`, the Potency is reported as 8200 nM (active). With `CCc1nnc(NC(=O)CCC(=O)Nc2ccccc2)s1` the Potency was “inactive”. With `COc1ccccc1Oc1c(C)oc2c(CN(C)C)c(O)ccc2c1=O` the Potency was “inactive”. In the case of `O=C(/C(=N/N=C/c1ccc(O)c(O)c1)c1ccccc1)c1ccccc1`, the Potency is reported as “inactive”. In the case of `CSC1=NCCN1C(=O)c1ccc(Br)o1`, the Potency is reported as “inactive”. With `Cc1ccc(S(=O)(=O)NCC(=O)NCC(=O)N2CCC(C)CC2)cc1` the Potency was “inactive”. For `Cc1ccc(OCC(=O)Nc2ccc(Cl)cc2)c([N+](=O)[O-])n1`, the Potency was 16400 nM (active). With `CC(=O)/C=C(\C)Nc1ccc(-c2cnc(-c3ccccc3)o2)cc1` the Potency was 2590 nM (active). For `CCCCc1ccc(NC(=S)Nc2ccc(Nc3ccc(OC)cc3)cc2)cc1`, the Potency was “inactive”. In the case of `CC1CC1C(=O)Nc1nc2ccc(S(C)(=O)=O)cc2s1` (stereo not drawn), the Potency is reported as “inactive”. For `Cc1ccc(NC(=S)NCC2CCCO2)c(OC(F)F)c1` (stereo not drawn), the Potency was “inactive”. `Cc1nonc1NCn1nnc2ccccc21` gave an activation of 7.94% [at 9.22 µM]. In the case of `Clc1ccc(-c2nnc(SCc3ccon3)o2)c(Cl)c1`, the Potency is reported as 366 nM (active). With `c1ccc(-c2nnc(-c3ccccn3)nc2NC2CCCCC2)cc1` the Potency was 18400 nM (active). With `CN1CCN(C(=O)c2cc3ccccc3cc2O)CC1` the Potency was “inactive”. For `CC(OC(=O)c1cccc([N+](=O)[O-])c1)C(=O)N1CCc2ccccc21` (stereo not drawn), the Potency was “inactive”. In the case of `COC(=O)c1nn(-c2ccc(-c3ccccc3)cc2)cc1O`, the Potency is reported as 92 nM (active). `Cc1cccc(C)c1NC(=O)CC(NCc1ccco1)C(=O)O` (stereo not drawn) showed an activation of -13.7% [at 9.22 µM]. With `CS(=O)(=O)c1ccc2nc(NC(=O)c3ccco3)sc2c1` the Potency was 14600 nM (active). With `Cc1cc(C(=O)N2CCN(c3ccccc3Cl)CC2)c(C)o1` the Potency was 29100 nM (active). For `O=C(NCCC1=CCCCC1)c1ccc([N+](=O)[O-])cc1`, the Potency was 2590 nM (active). With `COc1ccc(N2CCN(C(=O)COC(=O)c3ccc(OC(F)F)cc3)CC2)cc1` the Potency was “inactive”. With `O=C(NC(=S)Nc1cccc(O)c1)C1CCCCC1` the Potency was 14600 nM (active). With `O=C(NCCCNC1CCCCC1)c1ccc(/C=N/O)nc1` the Potency was “inactive”. For `COc1cccc(NC(=O)CSC2=C(C#N)C(c3ccco3)C3=C(CCCC3=O)N2)c1` (stereo not drawn), the Potency was “inactive”. In the case of `Cc1ccc2nc(SCn3nnc4ccccc4c3=O)[nH]c2c1`, the Potency is reported as 1300 nM (active). In the case of `CN(C)c1ccc(/C=N/N=C/c2ccccc2O)cc1`, the Potency is reported as 461 nM (active). In the case of `CN(C)/C=N/c1cnc(C(=O)c2ccc(Cl)cc2)n1C`, the Potency is reported as 2590 nM (active). For `Cc1nc2ccccc2nc(C)c1=NOCc1ccccc1Cl`, the Potency was “inactive”. With `O=C(NC(=S)NCCc1ccccc1)C1CCCCC1` the Potency was 23100 nM (active). For `O=C(Nc1cccc(O)c1)C(=O)Nc1ccccn1`, the Potency was 2310 nM (active). For `CC(=O)c1cc2c(C)c(C(=O)c3ccccc3)oc2cc1O`, the Potency was 411 nM (active). For `CCOc1cc(S(=O)(=O)NC2CCCCCC2)ccc1F`, the Potency was “inactive”. For `Cc1cccc(NC2SC(=O)N(c3ccccc3)C2=O)c1` (stereo not drawn), the Potency was “inactive”. For `Nc1nc(-c2ccc([N+](=O)[O-])cc2)cs1`, the Potency was “inactive”. For `Cc1ccc(NC(=O)/C=C/c2ccc([N+](=O)[O-])s2)c(C)c1`, the Potency was 2910 nM (active).
Potency means the concentration at half of the fitted maximal effect.
